Common to all, as to test: DAPPL (digital affinity profiling via proximity ligation, sequencing); 10 mM Tris-HCl pH 7.5, 50 mM NaCl, 1 mM DTT, 4% glycerol, room temperature, 30 min; GST-TFs on glutathione beads, 16-mer random dsDNA library, 0.1% formaldehyde crosslink after washing; high values mean tight binding
Assay [1] concerns the target T1, FEV (Homo sapiens, UniProt Q99581 1-238).
T1 sequence: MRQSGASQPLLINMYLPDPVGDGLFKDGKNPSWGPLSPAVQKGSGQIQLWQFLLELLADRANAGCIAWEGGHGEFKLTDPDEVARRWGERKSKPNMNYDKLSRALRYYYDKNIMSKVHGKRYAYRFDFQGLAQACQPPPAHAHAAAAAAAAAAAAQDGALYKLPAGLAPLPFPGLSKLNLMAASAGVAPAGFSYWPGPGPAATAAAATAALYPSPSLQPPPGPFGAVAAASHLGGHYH
Particulars: protein: recombinant; tags: N-terminal GST; dsDNA, one strand shown. An outline of the steps: (§1)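 Binding signal is given per hexamer as its read frequency for a factor divided by its frequency in the tag-only sample. GST-fused human transcription factors were expressed in yeast, captured on glutathione beads, barcoded with DNA and pooled with that sample, then incubated with 200 nmole of a 16-mer random double-stranded DNA library in Tris/NaCl/DTT/glycerol buffer for 30 min at room temperature. The pools were then washed, crosslinked, proximity-ligated, amplified by PCR and sequenced on an Illumina NextSeq500.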

Assay [2] has as its target ETV5 (Homo sapiens, UniProt P41161 1-510). The following applies: protein: recombinant; tags: N-terminal GST; dsDNA, one strand shown. An outline of the steps: as §1
Assay [3] concerns the target HSF1 (Homo sapiens, UniProt Q00613 1-529). Particulars: protein: recombinant; tags: N-terminal GST; chain copies: 3; dsDNA, one strand shown. An outline of the steps:
as §1

In assay [4] the target is T2, SPIC (Homo sapiens, UniProt Q8N5J4 1-248).
T2 sequence: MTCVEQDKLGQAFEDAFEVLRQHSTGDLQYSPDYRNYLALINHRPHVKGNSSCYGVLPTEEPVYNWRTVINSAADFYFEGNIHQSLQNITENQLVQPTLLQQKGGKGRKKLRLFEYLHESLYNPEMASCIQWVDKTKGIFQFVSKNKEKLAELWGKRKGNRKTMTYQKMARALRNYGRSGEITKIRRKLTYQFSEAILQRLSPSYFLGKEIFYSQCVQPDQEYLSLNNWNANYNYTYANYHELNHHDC
Particulars: protein: recombinant; tags: N-terminal GST; dsDNA, one strand shown. An outline of the steps: as §1

Assay [5] concerns the target ELF4 (Homo sapiens, UniProt Q99607 1-663). Particulars: protein: recombinant; tags: N-terminal GST; dsDNA, one strand shown. In short, it runs like this:
as §1

The target in assay [6] is T3, ELK4 (Homo sapiens, UniProt P28324-2 1-405).
T3 sequence: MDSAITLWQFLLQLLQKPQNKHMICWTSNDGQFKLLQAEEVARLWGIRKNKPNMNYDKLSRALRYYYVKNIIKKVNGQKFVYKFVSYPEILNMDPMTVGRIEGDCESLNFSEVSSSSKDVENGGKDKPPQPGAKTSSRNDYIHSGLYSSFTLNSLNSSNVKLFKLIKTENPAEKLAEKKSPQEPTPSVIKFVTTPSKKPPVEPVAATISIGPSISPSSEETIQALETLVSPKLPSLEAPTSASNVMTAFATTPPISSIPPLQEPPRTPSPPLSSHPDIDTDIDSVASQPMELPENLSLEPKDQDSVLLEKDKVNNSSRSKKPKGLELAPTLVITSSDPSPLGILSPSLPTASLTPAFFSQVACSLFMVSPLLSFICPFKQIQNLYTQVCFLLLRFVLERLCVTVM
Particulars: protein: recombinant; tags: N-terminal GST; dsDNA, one strand shown. An outline of the steps:
as §1

Assay [7] deals with T4, ETV2 (Homo sapiens, UniProt O00321 1-342).
T4 sequence: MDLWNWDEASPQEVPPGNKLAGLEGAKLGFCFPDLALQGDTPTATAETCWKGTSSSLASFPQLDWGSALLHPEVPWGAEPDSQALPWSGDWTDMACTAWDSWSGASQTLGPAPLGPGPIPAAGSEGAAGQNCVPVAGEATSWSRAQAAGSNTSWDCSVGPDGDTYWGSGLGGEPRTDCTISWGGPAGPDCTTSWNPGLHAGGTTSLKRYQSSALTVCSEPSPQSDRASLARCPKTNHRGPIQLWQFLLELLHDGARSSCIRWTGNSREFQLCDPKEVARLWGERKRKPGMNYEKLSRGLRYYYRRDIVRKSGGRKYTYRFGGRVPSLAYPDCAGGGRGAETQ
Particulars: protein: recombinant; tags: N-terminal GST; dsDNA, one strand shown. An outline of the steps: as §1

Assay [8] concerns the target T5, ELF3 (Homo sapiens, UniProt P78545 1-371).
T5 sequence: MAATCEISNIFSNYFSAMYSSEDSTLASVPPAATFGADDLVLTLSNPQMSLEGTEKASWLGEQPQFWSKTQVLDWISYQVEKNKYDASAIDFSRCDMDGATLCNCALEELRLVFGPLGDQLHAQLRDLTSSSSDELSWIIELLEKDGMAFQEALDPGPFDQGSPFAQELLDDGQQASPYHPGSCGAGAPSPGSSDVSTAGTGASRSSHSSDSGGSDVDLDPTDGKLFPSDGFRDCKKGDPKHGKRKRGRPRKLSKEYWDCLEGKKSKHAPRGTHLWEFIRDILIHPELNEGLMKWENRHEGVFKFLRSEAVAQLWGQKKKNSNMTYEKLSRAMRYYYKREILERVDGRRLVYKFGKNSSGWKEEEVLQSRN
Particulars: protein: recombinant; tags: N-terminal GST; dsDNA, one strand shown. In short, it runs like this: as §1

In assay [9] the target is CRX (Homo sapiens, UniProt O43186 1-299). Particulars: protein: recombinant; tags: N-terminal GST; dsDNA, one strand shown. An outline of the steps: as §1
Assay [10] addresses ETV1 (Homo sapiens, UniProt P50549 1-477). Particulars: protein: recombinant; tags: N-terminal GST; dsDNA, one strand shown. In short, it runs like this: as §1
Assay [11] deals with T6, ERF (Homo sapiens, UniProt P50548 1-548).
T6 sequence: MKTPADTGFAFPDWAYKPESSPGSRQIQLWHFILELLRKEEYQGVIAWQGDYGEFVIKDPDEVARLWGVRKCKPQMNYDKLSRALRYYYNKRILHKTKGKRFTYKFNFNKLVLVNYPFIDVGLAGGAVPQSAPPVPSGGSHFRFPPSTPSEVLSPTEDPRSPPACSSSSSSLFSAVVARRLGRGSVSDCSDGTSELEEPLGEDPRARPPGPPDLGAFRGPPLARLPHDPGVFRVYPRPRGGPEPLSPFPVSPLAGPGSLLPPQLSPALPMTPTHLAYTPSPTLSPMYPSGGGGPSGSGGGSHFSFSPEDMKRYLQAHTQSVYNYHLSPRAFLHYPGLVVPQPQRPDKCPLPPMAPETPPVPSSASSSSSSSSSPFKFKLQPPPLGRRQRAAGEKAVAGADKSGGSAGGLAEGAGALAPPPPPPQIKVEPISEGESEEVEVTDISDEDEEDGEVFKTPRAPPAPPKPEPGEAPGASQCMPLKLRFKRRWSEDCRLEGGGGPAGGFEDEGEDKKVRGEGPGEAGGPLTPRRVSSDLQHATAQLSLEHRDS
The following applies: protein: recombinant; tags: N-terminal GST; dsDNA, one strand shown. In short, it runs like this: as §1

In assay [12] the target is T7, ETV3L (Homo sapiens, UniProt Q6ZN32 1-361).
T7 sequence: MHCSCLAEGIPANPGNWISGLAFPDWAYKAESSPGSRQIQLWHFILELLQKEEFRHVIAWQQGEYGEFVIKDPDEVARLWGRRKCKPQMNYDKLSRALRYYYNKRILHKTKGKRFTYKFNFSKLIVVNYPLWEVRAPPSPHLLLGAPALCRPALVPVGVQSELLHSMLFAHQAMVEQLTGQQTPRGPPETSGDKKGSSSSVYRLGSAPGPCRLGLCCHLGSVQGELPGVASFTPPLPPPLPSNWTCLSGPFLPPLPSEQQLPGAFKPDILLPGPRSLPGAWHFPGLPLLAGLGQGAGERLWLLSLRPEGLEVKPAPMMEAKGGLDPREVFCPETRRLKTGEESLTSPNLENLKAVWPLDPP
The following applies: protein: recombinant; tags: N-terminal GST; dsDNA, one strand shown. An outline of the steps:
as §1

Assay [13] deals with T8, ETS2 (Homo sapiens, UniProt P15036 1-469).
T8 sequence: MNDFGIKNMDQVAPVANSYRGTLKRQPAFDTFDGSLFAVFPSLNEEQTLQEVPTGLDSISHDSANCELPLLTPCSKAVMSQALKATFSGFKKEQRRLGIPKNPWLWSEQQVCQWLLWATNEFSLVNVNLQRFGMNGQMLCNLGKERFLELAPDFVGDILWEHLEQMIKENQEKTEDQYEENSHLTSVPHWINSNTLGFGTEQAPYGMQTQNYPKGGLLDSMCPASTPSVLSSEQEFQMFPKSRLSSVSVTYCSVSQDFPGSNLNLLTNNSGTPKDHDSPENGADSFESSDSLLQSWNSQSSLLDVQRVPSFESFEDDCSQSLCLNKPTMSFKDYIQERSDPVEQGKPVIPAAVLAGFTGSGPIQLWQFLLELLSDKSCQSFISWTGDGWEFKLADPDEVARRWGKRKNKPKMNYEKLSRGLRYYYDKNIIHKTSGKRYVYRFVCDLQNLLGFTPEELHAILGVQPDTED
The following applies: protein: recombinant; tags: N-terminal GST; dsDNA, one strand shown. An outline of the steps: as §1

Assay [14] addresses T9, SPDEF (Homo sapiens, UniProt O95238 1-335).
T9 sequence: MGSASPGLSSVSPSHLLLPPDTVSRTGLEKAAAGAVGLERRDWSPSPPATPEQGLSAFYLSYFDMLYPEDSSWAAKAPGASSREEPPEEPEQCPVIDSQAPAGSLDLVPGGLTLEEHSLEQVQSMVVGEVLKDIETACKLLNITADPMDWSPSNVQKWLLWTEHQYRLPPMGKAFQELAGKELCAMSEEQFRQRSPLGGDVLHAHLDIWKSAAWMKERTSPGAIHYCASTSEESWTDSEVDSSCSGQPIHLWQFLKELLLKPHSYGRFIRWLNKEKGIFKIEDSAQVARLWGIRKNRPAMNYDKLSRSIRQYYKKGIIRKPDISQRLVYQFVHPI
Particulars: protein: recombinant; tags: N-terminal GST; dsDNA, one strand shown. An outline of the steps:
as §1

The target in assay [15] is T10, ETV7 (Homo sapiens, UniProt Q9Y603 1-341).
T10 sequence: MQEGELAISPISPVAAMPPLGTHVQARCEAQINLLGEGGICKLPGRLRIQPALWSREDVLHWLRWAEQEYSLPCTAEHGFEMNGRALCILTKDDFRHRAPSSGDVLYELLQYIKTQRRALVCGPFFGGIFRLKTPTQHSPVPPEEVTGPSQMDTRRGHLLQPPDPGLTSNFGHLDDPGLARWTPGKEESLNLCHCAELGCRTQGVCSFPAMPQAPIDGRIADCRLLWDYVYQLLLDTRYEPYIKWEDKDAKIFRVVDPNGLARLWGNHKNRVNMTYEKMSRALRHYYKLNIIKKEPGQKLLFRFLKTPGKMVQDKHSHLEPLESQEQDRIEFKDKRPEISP
Particulars: protein: recombinant; tags: N-terminal GST; dsDNA, one strand shown. In short, it runs like this: as §1

For assay [16], the target named is T11, ELF5 (Homo sapiens, UniProt Q9UKW6-2 1-255).
T11 sequence: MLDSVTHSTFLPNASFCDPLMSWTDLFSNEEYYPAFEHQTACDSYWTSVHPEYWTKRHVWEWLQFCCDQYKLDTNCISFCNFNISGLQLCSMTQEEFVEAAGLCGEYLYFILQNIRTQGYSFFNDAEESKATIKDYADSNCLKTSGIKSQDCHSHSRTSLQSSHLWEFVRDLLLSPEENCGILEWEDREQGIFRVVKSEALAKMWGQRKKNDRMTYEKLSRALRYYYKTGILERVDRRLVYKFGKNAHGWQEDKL
The following applies: protein: recombinant; tags: N-terminal GST; dsDNA, one strand shown. In short, it runs like this:
as §1

Assay [17] addresses T12, ETV3 (Homo sapiens, UniProt P41162-2 1-143).
T12 sequence: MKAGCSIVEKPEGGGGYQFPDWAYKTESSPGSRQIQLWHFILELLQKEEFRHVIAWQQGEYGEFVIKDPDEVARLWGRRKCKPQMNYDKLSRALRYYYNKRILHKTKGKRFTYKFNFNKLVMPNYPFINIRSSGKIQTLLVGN
Particulars: protein: recombinant; tags: N-terminal GST; dsDNA, one strand shown. In short, it runs like this: as §1

Assay [18] concerns the target ETV6 (Homo sapiens, UniProt P41212 1-452). The following applies: protein: recombinant; tags: N-terminal GST; dsDNA, one strand shown. An outline of the steps:
as §1

The results in this text go back to article PMC7862700, “An all-to-all approach to the identification of sequence-specific readers for epigenetic DNA modifications on cytosine”.

HSF1, sequence (Q00613 whole entry): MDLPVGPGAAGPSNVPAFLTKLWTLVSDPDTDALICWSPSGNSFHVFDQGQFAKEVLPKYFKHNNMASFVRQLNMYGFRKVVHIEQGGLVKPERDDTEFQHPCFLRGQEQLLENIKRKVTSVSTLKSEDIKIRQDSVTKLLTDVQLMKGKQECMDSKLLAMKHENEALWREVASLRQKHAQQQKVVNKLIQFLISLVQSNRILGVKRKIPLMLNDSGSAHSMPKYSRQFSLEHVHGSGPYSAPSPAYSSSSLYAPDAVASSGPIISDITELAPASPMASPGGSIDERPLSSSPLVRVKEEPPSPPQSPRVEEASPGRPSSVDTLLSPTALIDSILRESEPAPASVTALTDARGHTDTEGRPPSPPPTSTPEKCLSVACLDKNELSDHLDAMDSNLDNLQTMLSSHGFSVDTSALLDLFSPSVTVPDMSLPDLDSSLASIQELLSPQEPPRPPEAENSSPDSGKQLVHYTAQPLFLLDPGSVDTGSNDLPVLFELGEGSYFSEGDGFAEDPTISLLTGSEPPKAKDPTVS
ETV5, sequence (P41161 whole entry): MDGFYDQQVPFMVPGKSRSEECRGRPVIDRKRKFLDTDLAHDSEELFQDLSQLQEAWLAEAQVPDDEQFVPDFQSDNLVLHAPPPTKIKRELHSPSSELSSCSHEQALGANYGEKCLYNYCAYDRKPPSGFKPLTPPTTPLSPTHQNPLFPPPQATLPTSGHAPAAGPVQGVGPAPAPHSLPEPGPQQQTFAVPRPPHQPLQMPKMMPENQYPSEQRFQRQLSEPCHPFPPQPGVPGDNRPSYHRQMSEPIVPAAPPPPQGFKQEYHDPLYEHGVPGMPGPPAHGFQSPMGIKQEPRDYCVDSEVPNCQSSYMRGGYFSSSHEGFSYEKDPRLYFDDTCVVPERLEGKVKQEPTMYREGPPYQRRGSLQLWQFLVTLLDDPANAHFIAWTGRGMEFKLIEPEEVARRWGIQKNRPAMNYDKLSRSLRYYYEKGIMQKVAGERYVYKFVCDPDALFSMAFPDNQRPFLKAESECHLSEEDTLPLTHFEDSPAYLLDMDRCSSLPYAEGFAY
CRX, sequence (O43186 whole entry): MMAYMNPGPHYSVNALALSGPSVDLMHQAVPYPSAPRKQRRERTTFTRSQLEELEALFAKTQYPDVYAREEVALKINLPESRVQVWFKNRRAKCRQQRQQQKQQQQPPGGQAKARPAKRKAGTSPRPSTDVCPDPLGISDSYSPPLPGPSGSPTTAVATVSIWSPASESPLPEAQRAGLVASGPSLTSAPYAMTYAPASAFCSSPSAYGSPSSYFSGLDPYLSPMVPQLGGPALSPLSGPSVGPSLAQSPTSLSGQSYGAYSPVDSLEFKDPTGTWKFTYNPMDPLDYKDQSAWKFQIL
ELF4, sequence (Q99607 whole entry): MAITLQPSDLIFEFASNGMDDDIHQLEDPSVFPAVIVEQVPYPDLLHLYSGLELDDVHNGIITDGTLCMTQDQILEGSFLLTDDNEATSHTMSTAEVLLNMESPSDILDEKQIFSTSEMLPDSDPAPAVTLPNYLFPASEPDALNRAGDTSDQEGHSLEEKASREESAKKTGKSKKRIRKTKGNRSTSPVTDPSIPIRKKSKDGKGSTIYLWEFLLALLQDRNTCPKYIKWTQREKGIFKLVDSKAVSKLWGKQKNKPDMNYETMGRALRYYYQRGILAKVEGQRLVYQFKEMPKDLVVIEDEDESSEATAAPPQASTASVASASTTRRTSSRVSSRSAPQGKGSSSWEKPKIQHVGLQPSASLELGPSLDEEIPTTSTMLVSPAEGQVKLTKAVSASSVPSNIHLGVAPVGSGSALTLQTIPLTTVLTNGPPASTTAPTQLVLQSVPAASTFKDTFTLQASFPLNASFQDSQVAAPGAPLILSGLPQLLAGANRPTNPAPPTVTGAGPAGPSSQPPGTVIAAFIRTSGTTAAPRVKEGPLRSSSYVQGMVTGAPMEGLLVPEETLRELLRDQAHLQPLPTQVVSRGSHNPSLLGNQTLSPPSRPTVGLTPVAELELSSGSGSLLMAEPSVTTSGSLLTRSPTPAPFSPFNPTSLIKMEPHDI
ETV6, sequence (P41212 whole entry): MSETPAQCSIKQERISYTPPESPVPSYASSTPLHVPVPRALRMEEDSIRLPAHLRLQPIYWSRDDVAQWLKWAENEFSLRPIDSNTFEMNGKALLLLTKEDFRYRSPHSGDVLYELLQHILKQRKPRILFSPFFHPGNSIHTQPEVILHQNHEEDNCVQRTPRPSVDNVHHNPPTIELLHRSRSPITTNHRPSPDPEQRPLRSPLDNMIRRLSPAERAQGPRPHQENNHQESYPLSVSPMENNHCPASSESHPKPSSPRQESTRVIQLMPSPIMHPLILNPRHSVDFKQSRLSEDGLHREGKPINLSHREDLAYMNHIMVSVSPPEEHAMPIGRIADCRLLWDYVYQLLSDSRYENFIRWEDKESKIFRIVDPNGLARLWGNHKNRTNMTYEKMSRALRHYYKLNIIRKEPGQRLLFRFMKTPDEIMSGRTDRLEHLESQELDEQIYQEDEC
ETV1, sequence (P50549 whole entry): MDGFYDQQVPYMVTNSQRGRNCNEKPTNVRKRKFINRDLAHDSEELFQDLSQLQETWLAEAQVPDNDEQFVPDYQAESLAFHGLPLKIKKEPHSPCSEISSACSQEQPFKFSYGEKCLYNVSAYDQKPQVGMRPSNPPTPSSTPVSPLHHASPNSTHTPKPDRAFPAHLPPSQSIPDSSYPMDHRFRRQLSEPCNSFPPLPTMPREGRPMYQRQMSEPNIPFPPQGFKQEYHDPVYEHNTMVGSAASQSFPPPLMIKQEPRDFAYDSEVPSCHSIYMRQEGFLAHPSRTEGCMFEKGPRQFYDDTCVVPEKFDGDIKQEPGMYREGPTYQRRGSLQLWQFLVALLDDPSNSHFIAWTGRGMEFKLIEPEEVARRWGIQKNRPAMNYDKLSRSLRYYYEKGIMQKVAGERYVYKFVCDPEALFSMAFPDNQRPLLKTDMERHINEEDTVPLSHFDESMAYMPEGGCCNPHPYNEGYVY

As for ATGTTC, the binding signal in assay [1] was 1.15 fold enrichment (6-mer frequency, TF over GST control); in assay [2] it was 1.16 fold enrichment (6-mer frequency, TF over GST control); in assay [3], 2.33 fold enrichment (6-mer frequency, TF over GST control); in assay [4] it was 1.32 fold enrichment (6-mer frequency, TF over GST control); in assay [5], 1.22 fold enrichment (6-mer frequency, TF over GST control); in assay [6], 1.2 fold enrichment (6-mer frequency, TF over GST control). In addition, the binding signal in assay [7] is 1.14 fold enrichment (6-mer frequency, TF over GST control); in [8], 1.15 fold enrichment (6-mer frequency, TF over GST control); in [9] it was 1.22 fold enrichment (6-mer frequency, TF over GST control); in assay [10] it was 1.3 fold enrichment (6-mer frequency, TF over GST control); in assay [11] it was 1.27 fold enrichment (6-mer frequency, TF over GST control); in assay [12], 1.31 fold enrichment (6-mer frequency, TF over GST control). Moreover, the binding signal in assay [13] is 1.25 fold enrichment (6-mer frequency, TF over GST control); in [14], 1.3 fold enrichment (6-mer frequency, TF over GST control); in assay [15] it was 1.3 fold enrichment (6-mer frequency, TF over GST control); in [16], 1.32 fold enrichment (6-mer frequency, TF over GST control); in assay [17], 1.34 fold enrichment (6-mer frequency, TF over GST control); in [18], 1.18 fold enrichment (6-mer frequency, TF over GST control).
